This is a sample that favours compounds with a hit; in the whole collection about 2.3% have one here.
S2 tox: reduces viability in counter-screen for ATXN expression inhibitors. hit rate 0.49% among 400,000. Potency, µM (titrated, usually from 56.7 µM), usual class: cytotoxic. S2 cells (HEK-293 line with an ATXN2-luciferase reporter) viability, CellTiter-Fluor protease fluorescence, 24 h; further: nearly all actives have a fitted effect of over 40% in size
ATXN2 expr inh: inhibitors of ATXN2 expression; Potency, µM (doses to about 57 µM), without a hit: top-dose activity change, negative = inhibition, hits mostly inhibitors; HEK-293 ATXN2-luciferase reporter, luminescence, 24 h; AID 1745845; hit rate 0.72% among 360,000; further: on the % scale 0 is the no-effect control and ±100 the full control effect; nearly all actives have a fitted effect of over 55% in size
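ATXN2-luciferase reporter cells (luciferase flanked by upstream and downstream ATXN2 gene portions) were treated 24 h at 37 °C with compounds at up to 57 uM. SteadyGlo luminescence gave expression; GF-AFC fluorescence gave viability.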
TGFb SMAD3 inh: blocks TGF-b signaling; HepG2 CAGA-GFP TGF-b/SMAD3 reporter, GFP fluorescence, 18 h; TGF-beta stimulated, 500 pg/mL final; Potency, µM (titrated, usually from 46.1 µM), for the others: at the highest dose activity, negative = inhibition, actives largely listed as inhibitors; hit rate 1.2% among 410,000; AID 588855; further: on the % scale 0 is the no-effect control and ±100 the full control effect; nearly all actives have a fitted effect of over 65% in size
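HEPG2 CAGA-GFP cells (1000/well, DMEM with 1% FBS) were pre-incubated 2 h at 37 degrees C, given compound by pin tool, then stimulated with TGF-beta at 500 pg/mL final for 18 h before per-cell GFP fluorescence imaging.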
HepG2 tox: HepG2 cytotoxicity, counter-screen for TGF-b inhibitors; hit rate 0.76% among 410,000; Potency, µM (titrated, usually from 46.1 µM), without a hit: top-dose activity change, negative = cytotoxicity, usual class: cytotoxic; HepG2 CAGA-GFP viability, ATP luminescence, 18 h
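CellTiter-Glo luminescence gave cytotoxicity after 18 hours at 37 degrees C. The cells were HepG2 CAGA-GFP in 1% FBS DMEM, stimulated with 500 pg/mL TGF-beta after compound addition. %Activity was normalised to no-cell wells (complete cell-killing) and DMSO (no toxicity), and curves were fitted and classified.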
Numbers without * were called inactive; i = inactive; ? = inconclusive; . = not tested or not shown; ! = repeats disagree; [ ] = dose if it differs, or a comment. The call rests on the fitted dose curve; in most records, active means well fitted curve in the direction sought with a large enough effect; inconclusive means small, poorly fitted or top-dose-only effect, or another doubt; inactive means no such curve, though single readings can be large; an effect the other way counts as inactive or inconclusive. Potency means the concentration at half of the fitted maximal effect.

SMILES	S2 tox	ATXN2 expr inh	TGFb SMAD3 inh	HepG2 tox
Cc1cccc2cc(C#N)c(SCCN3CCCCC3)nc12	i	25µM*	?	-21%
O=C(Nc1ccccc1)c1ccc(-n2nncc2-c2ccccc2)cc1	.	.	14%	-2%
Cc1nc(NCc2cnn(C)c2)sc1-c1ccn(-c2cccc(F)c2)n1	i	.	.	.
COC(=O)[C@@H]1CCCN1C(=O)c1c(OC)cc(=O)n2c1CCN(Cc1cc(OC)ccc1F)CC2	i	.	.	.
CCOc1cc(S(=O)(=O)NC2CCCC2)ccc1Cl	i	5%	?	-3%
COc1ccc(-c2nc(N3CCN(S(=O)(=O)c4ccc(F)cc4)CC3)c3ccccc3n2)cc1	.	.	2%	-7%
CC(SC1=NS(=O)(=O)c2ccccc21)C(=O)O (stereo not drawn)	.	.	14%	15%
COCCN(CC(=O)NC1CCCCC1)C(=O)/C=C/C(=O)c1ccc(OC)cc1O	.	?	?	13µM*
CCN(CC)/[N+]([O-])=N/OCOC(=O)c1ccccc1OC(C)=O	.	.	-9%	6%
Cc1nc2c(O)c3c(c(O)c2nc1C)C1C=CC3CC1	5.6µM*	28µM*	?	-106%
CCCCCCn1c(SCCCC)nc2c1c(=O)[nH]c(=O)n2C	i	0%	9%	3%
COc1cccc(Nc2nc(NCCO)c3ccccc3n2)c1	i	-12%	13µM*	-36%
C[C@]12CCC(=O)C=C1CC[C@@H]1[C@H]2[C@@H](O)C[C@@]2(C)[C@H]1CC[C@]2(O)C(=O)CO	.	-11%	.	.
C(=N\Nc1nc2ccccc2s1)/c1ccccn1	?	?	3.5µM*	6.3µM*
COC(=O)CC1(CC(N)=O)SCCS1	i	-9%	?	14µM*
C=Cc1ncc(OC)c2c1[nH]c1ccccc12	.	?	20µM*	13µM*
Cc1ccc2c(n1)Oc1ccc(C(C)C(=O)OCC(=O)N(C)C)cc1C2 (stereo not drawn)	i	32%	.	.
COc1cccc(Nc2nc(-c3ccccc3)c3cc(C)ccc3n2)c1	.	.	-29%	-19%
COc1cccc(/C=N/Nc2nc3ccccc3[nH]2)c1OC	i	49%	-6%	-14%
COc1c([N+](=O)[O-])ccc(N)c1N	.	.	-1%	2%
CC1CCN(C(=O)CSc2c3c(nc4cc(Cl)ccc24)CCCC3)CC1	?	?	?	11µM*
COc1ccc(/C=C\c2onc(C)c2S(=O)(=O)N2CCC(C(=O)Nc3ccc(C)c(F)c3)CC2)cc1	.	.	11µM*	-15%
CN(C)CC1CCC/C(=C\c2ccc(OC(=O)c3ccc(Cl)cc3)cc2)C1=O (stereo not drawn)	24µM*	-26%	?	29%
O=C(Nc1nc2cc(Cl)ccc2s1)C1CCCN(S(=O)(=O)c2cccc3cccnc23)C1 (stereo not drawn)	?	18µM*	?	17%
CCCOc1ccc(C(=O)Nc2ccc(NC(=O)c3cccs3)cc2)cc1	i	-17%	47%	16%
SMILES	S2 tox	ATXN2 expr inh	TGFb SMAD3 inh	HepG2 tox
C=CCn1c(=N)n(CC(=O)c2cccc([N+](=O)[O-])c2)c2ccccc21	?	-19%	0%	0%
O=C1C[C@H](c2ccccc2Cl)N1S(=O)(=O)c1ccccc1[N+](=O)[O-]	.	.	2%	-1%
COc1ccc(/C=C/C(=O)c2ccc3c4c(cccc24)CC3)cc1	i	?	-12%	-61%
CCOC(=O)/C(=C/c1c(C)n(C)c2ccc([N+](=O)[O-])cc12)C(C)=O	?	-29%	16µM*	-53%
O=C(NC(NNc1ccc([N+](=O)[O-])cc1)(C(F)(F)F)C(F)(F)F)c1ccccc1Cl	i	-9%	?	-22%
O=C(CNc1cccc([N+](=O)[O-])c1)N/N=C/c1ccc([N+](=O)[O-])o1	i	?	7.1µM*	-57%
CC(C)CNC(=O)c1coc(=O)c(Br)c1	.	.	14µM*	-89%
O=C(c1cccnc1)C1CCCN(Cc2ccc3c(c2)CN(C(=O)c2ccc4[nH]ccc4c2)CCO3)C1 (stereo not drawn)	i	.	.	.
Cn1nc(-c2ccc(C(=O)Nc3cccc(Cl)c3)cc2)c2ccccc2c1=O	40µM*	16µM*	-9%	-29%
O=C(COc1cccc(C(F)(F)F)c1)Nc1ccccc1N1CCCCC1	i	-3%	2%	-10%
Nc1ccccc1/C=C/c1ccnc2ccccc12	.	.	-26%	-29%
CCCCCCCCCCOCC(O)CN (stereo not drawn)	40µM*	40µM*	.	.
O=S(=O)(Nc1cccc2ccccc12)c1ccc2ccccc2c1	.	.	?	-18%
O=C(c1ccc(CSc2nc3ccncc3n2Cc2ccccc2F)cc1)N1CCCCCC1	i	-14%	?	-13%
O=C(CN1N=C(c2ccc(Cl)cc2)CCC1=O)NCCc1ccccc1	.	.	-6%	-15%
CCCn1c(=O)n(C)c(=O)c2c(SCC(=O)Nc3cc(C)on3)nc(C(C)(C)C)nc21	?	-27%	18µM*	-89%
CCSc1ncc(Cl)c(C(=O)N2CCN(c3ccc(OC)cc3)CC2)n1	i	-3%	-23%	-26%
C[N+](C)(C)CCC(=O)N1C/C(=C/c2ccccc2)C(=O)/C(=C\c2ccccc2)C1	.	8.4µM*	7.9µM*	-100%
Cc1cccc(OCc2n(CC(=O)OC3CC(C)CCC3C(C)C)c3ccccc3[n+]2C)c1 (stereo not drawn)	.	?	16µM*	20µM*
CC(C)c1ccc(Nc2nc(Nc3ccc(Cl)cc3)nc(N3CCOCC3)n2)cc1	.	.	21%	3%
CCN(CC)S(=O)(=O)c1ccc2c(c1)N(CC(=O)NCCCN1CCN(c3cc(C)ccc3C)CC1)C(=O)CO2	16µM*	32µM*	?	16µM*
O=C(CCCCN1CCCCC1)c1ccccc1	i	-1%	0%	-20%
O=C(Nc1cccc2ccccc12)N1CCN(Cc2ccccc2)CC1	i	2%	2%	-1%
COCC(=O)OC1CCn2c1nc1c2C(=O)C(C)=C(NC(C)=O)C1=O (stereo not drawn)	.	10µM*	?	-87%
O=C(Nc1ccc(CN2CCCCC2)cc1)Nc1ccc(Br)cc1Cl	?	14µM*	26%	0%
SMILES	S2 tox	ATXN2 expr inh	TGFb SMAD3 inh	HepG2 tox
CC1(C)CC(=O)C2=C(C1)OC1=C(C(=O)CC(C)(C)C1)C2c1ccc(O)cc1O	?	-32%	7.1µM*	7.1µM*
CC(C)(C)n1ncc2c(=O)n(Cc3c(Cl)ccc(Cl)c3Cl)cnc21	.	.	-2%	-2%
O=C1c2[nH]nc(-c3ccccc3)c2C(c2ccccc2)N1c1cccc(C(F)(F)F)c1 (stereo not drawn)	?	?	?	18µM*
Cc1cccc(Cn2nc(C(C)(C)C)cc2C(=O)Nc2ccc(F)cc2)c1	?	?	?	13µM*
NC(=O)[C@@H]1CCCN1C(=O)c1cc(NC(=O)c2ccccc2)cc2ncn(C3CCCC3)c12	i	.	.	.
CCOCC(=O)Nc1c(C(=O)N2CCN(c3ncccn3)CC2)oc2ccccc12	i	-5%	-6%	-28%

Screening data as filed in PubChem BioAssay.
